# Screens as filed in PubChem BioAssay.
# Many of the other results were omitted from the sample, so hits are more common in it than they were.
# IDE exosite inh: exo-site inhibitors of human IDE, primary screen, biochemical, fluorescence anisotropy, probe displacement | purified IDE, FL-6b probe fluorescence polarization; stronger effect = lower value | z-score at 20 µM | hit rate 6.3% among 17,000;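 active means z-score of -3 or lower, meaning strong loss of probe binding signal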;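 further: His-tagged human IDE residues 42-1019 made in E. coli with 30 nM FL-6b probe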
# * hit, by the source's call.
SMILES,IDE exosite inh
CC(C)CC#Cc1ccc([C@H]2[C@H]3CN(C(=O)NC(C)C)CC(=O)N3[C@H]2CO)cc1,-1.1
CCN(C[C@H]1N[C@@H](CO)[C@@H]1c1ccc(C2=CCCC2)cc1)C(=O)c1ccncc1,2.4
CC(C)(O)C#Cc1ccc([C@@H]2[C@@H](CO)N3CCCCN(C(=O)c4cccnc4)C[C@@H]23)cc1,3.4
CC[C@@H]1C/C=C\C[C@@H](c2ccccc2)NC(=O)CCC(=O)N1,-0.53
N#C[C@H]1[C@H](c2ccccc2)[C@H](CO)N1S(=O)(=O)c1ccc(-c2ccccc2)cc1,-0.54
O=C(Nc1cccc(F)c1)N1CC(=O)N2[C@H](CO)[C@@H](c3ccc(C#Cc4cccnc4)cc3)[C@H]2C1,0.054
COc1ccc(NC(=O)N2[C@@H]3CNC[C@H]2C3c2ccc(-c3cccc(C(=O)N(C)C)c3)cc2)cc1 (stereo not given in full),0.85
OC[C@@H]1[C@H](c2ccc(-c3ccccc3)cc2)[C@H]2CN(CCC(F)(F)F)CCCCN12,2.4
CC(=O)N1CCCCN2[C@H](C1)[C@@H](c1ccc(C#Cc3ccccc3F)cc1)[C@@H]2CO,-4.5*
CC(C)C#Cc1ccc([C@@H]2[C@H]3CN(C(=O)C4CCCCC4)CC(=O)N3[C@H]2CO)cc1,2.2
CO[C@H]1CN(C)C(=O)c2ccc(NC(C)=O)cc2OC[C@@H](C)N(C(=O)c2cnccn2)C[C@@H]1C,0.93
CN1C(=O)c2cc(NC(=O)c3cnccn3)ccc2OC[C@@H]2O[C@H](CC(=O)N[C@H]3CCN(Cc4ccccc4)C3)CC[C@H]21,-0.92
N#C[C@H]1[C@H](c2ccc(C#Cc3ccc(F)cc3)cc2)[C@H](CO)N1C(=O)Cc1ccncc1,-0.035
CC(C)NC(=O)Nc1ccc2c(c1)C(=O)N([C@@H](C)CO)C[C@@H](C)[C@H](CN(C)C(=O)C1CCCCC1)OCCCC[C@@H](C)O2,0.46
COCC(=O)N1CCCCN2[C@H](CO)[C@@H](c3ccc(-c4cccc(C)c4)cc3)[C@@H]2C1,-5.3*
C/C=C/c1ccc([C@@H]2[C@H](CO)N(C(=O)C3CCC3)C23CN(C(=O)NC(C)C)C3)cc1,-1.7
CCCC#Cc1ccc([C@H]2[C@@H](CO)N(C(C)=O)[C@H]2CN(C)S(C)(=O)=O)cc1,0.23
COCC(=O)NC[C@H]1N[C@H](CO)[C@@H]1c1ccc(C2=CCCCC2)cc1,3.3
CCC(=O)N1CCCCN2[C@H](CO)[C@@H](c3ccc(/C=C/c4ccccc4)cc3)[C@@H]2C1,-4.5*
N#C[C@H]1[C@@H](c2ccccc2C2=CCCC2)[C@@H](CO)N1C(=O)c1cccc(F)c1,0.12
COc1ccccc1NC(=O)N1CC(=O)N2[C@H](C1)[C@H](c1ccc(-c3ccc(F)cc3)cc1)[C@@H]2CO,2.2
Cc1ccc(-c2ccc([C@H]3[C@@H](CO)N4C(=O)CN(C(=O)Nc5cccc(F)c5)C[C@H]34)cc2)cc1,2.8
COc1ccc(NC(=O)N2CC(=O)N3[C@H](C2)[C@H](c2ccc(Br)cc2)[C@@H]3CO)cc1,0.35
CCCC#Cc1ccc([C@H]2[C@@H](C#N)N(C(=O)CN3CCOCC3)[C@@H]2CO)cc1,-1
N#C[C@@H]1[C@@H](c2ccc(C#Cc3ccccc3F)cc2)[C@@H](CO)N1C(=O)C1CCC1,1.6
SMILES,IDE exosite inh
Cc1ccccc1-c1ccc([C@@H]2[C@@H](CO)N3C(=O)CN(C(=O)c4ccncc4)C[C@@H]23)cc1,-3.5*
O=S(=O)(Cc1ccccc1)N1CCCCN2[C@H](CO)[C@@H](c3ccc(C#Cc4ccccc4)cc3)[C@H]2C1,5.1
COc1ccc(C#Cc2ccc([C@H]3[C@H]4CN(Cc5ccncc5)CCCCN4[C@H]3CO)cc2)cc1,0.62
COc1ccc(C#Cc2ccc([C@H]3[C@H]4CN(C(=O)Nc5ccccc5)CCCCN4[C@H]3CO)cc2)cc1,1.3
COCC(=O)Nc1ccc2c(c1)C(=O)N(C)[C@@H]1CC[C@@H](CC(=O)NC3Cc4ccccc4C3)O[C@@H]1CO2,-1.8
Cc1cccc(-c2ccc([C@H]3[C@H]4CN(C(=O)c5ccc6c(c5)OCO6)CCCCN4[C@H]3CO)cc2)c1,0.02
CCC(=O)N1CC(=O)N2[C@@H](CO)[C@@H](c3ccc(C#CCc4ccccc4)cc3)[C@@H]2C1,-7.4*
N#C[C@H]1[C@H](c2ccc(-c3cncnc3)cc2)[C@@H](CO)N1C(=O)C1CCOCC1,0.76
CN1C(=O)c2cc(NC(=O)Nc3ccccc3Cl)ccc2OC[C@H]2O[C@H](CC(=O)O)CC[C@@H]21,-6.2*
CN1C(=O)c2cc(NC(=O)c3cnccn3)ccc2OC[C@H]2O[C@@H](CC(=O)N[C@@H]3CCN(Cc4ccccc4)C3)CC[C@@H]21,-7*
O=C(C1CCCCC1)N1CC(=O)N2[C@@H](CO)[C@@H](c3ccc(C#Cc4cccc(F)c4)cc3)[C@@H]2C1,-4.5*
N#Cc1cccc(-c2ccc(C3[C@@H]4CN(C(=O)C5CCOCC5)C[C@H]3N4)cc2)c1 (stereo not given in full),1
CCC(=O)N1CCCCN2[C@H](C1)[C@H](c1ccc(C#Cc3cccnc3)cc1)[C@@H]2CO,-3.5*
O=C(Nc1ccc2c(c1)OCO2)N1[C@@H]2CNC[C@H]1C2c1ccc(/C=C/c2ccccc2)cc1 (stereo not given in full),-1.5
CN1C(=O)c2cc(NS(=O)(=O)c3ccccc3Cl)ccc2OC[C@H]2O[C@@H](CC(=O)Nc3cc(F)ccc3F)CC[C@@H]21,-0.77
CCCC(=O)Nc1ccc2c(c1)OC[C@H](C)NC[C@H](C)[C@@H](OC)CN(C)C2=O,-0.044
Cc1ccccc1-c1ccc(C2[C@@H]3CN(Cc4cncnc4)C[C@H]2N3)cc1 (stereo not given in full),-2.6
O=C(C1CCOCC1)N1[C@@H](CO)[C@@H](c2ccccc2)C12CN(Cc1cccc(Cl)c1)C2,1.4
Cc1cccc(-c2ccc([C@H]3[C@H]4CN(C(=O)c5cnccn5)CC(=O)N4[C@H]3CO)cc2)c1,-5.4*
COc1ccc2c3c(n(C)c2c1)[C@@H](CO)N(Cc1ccc(Cl)cc1)CC31CN(C(=O)NC(C)C)C1,0.21
O=C(NC[C@H]1N[C@H](CO)[C@@H]1c1ccccc1)C1CC1,3
COc1cccc(NC(=O)N2CC(=O)N3[C@H](CO)[C@H](c4ccc(C#CCC5CCCC5)cc4)[C@H]3C2)c1,0.51
COc1cccc(-c2ccc(C3[C@H]4CNC[C@@H]3N4C(=O)Nc3ccccc3OC)cc2)c1 (stereo not given in full),-3.9*
O=C(CC1CC1)N1CC2(C1)[C@@H](c1ccccc1)[C@@H](CO)N2Cc1ccccn1,0.79
COc1ccccc1-c1ccc([C@@H]2[C@@H](C#N)N(C(=O)C3CCC3)[C@H]2CO)cc1,-5.2*
SMILES,IDE exosite inh
CC(C)C#Cc1ccc([C@H]2[C@H](CO)N3CCCCN(S(=O)(=O)Cc4ccccc4)C[C@@H]23)cc1,1.4
O=C(Cc1ccncc1)N1CC(=O)N2[C@H](C1)[C@H](c1ccc(C3=CCCC3)cc1)[C@@H]2CO,2.7
COc1ccccc1NC(=O)Nc1ccc2c(c1)C(=O)N(C)[C@H]1CC[C@H](CC(=O)Nc3ccc4c(c3)COC4)O[C@@H]1CO2,-0.18
COc1ccc(-c2ccc([C@H]3[C@@H](C#N)N(C(=O)C4CCCC4)[C@@H]3CO)cc2)cc1,3.2
N#C[C@H]1N[C@H](CO)[C@@H]1c1ccc(C2=CCCCC2)cc1,4.3
COC(=O)c1ccc(CN2CC(=O)N3[C@H](CO)[C@H](c4ccc(-c5ccccc5F)cc4)[C@@H]3C2)cc1,3.9
CN(C)CC(=O)N1[C@H](CO)[C@@H](c2ccc(C#CC3CC3)cc2)[C@@H]1C#N,2.5
